Screening results (PubChem BioAssay)
GPR151 activ: activators of human GPR151; PathHunter beta-arrestin GPR151 cells, luminescence; activation, % at 11.2 µM; 1% of 650,000 active; in the data active means activation above about 4.9%
MITF primary: blocks human microphthalmia-associated transcription factor. inhibition, % at 2.6 µM. 0.91% of 650,000 active. AlphaScreen MITF homodimerization, bead proximity signal. AID 1259374. O75030; in the data active means inhibition above about 50%
TEAD-YAP inh: TEAD-YAP interaction inhibition; HEK-TIYL cells, TEAD-Gal4/YAP UAS-luciferase luminescence; inhibition, % at 9.12 µM; 1.4% of 640,000 active; AID 1259422; in the data active means inhibition above about 32%
FBW7 act: human FBW7 E3 ligase activation, primary screen | 0.13% of 650,000 active | AID 1259310 | normalized activity (activation), % at 26.1 µM | Q969H0 | AlphaScreen FBW7–phospho-cyclin E peptide binding, activator screen; in the data active means normalized activity above about 1.9%;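 further: purified mutant Fbw7 with reduced substrate affinity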
Target sequence (Q969H0 whole entry, looked up): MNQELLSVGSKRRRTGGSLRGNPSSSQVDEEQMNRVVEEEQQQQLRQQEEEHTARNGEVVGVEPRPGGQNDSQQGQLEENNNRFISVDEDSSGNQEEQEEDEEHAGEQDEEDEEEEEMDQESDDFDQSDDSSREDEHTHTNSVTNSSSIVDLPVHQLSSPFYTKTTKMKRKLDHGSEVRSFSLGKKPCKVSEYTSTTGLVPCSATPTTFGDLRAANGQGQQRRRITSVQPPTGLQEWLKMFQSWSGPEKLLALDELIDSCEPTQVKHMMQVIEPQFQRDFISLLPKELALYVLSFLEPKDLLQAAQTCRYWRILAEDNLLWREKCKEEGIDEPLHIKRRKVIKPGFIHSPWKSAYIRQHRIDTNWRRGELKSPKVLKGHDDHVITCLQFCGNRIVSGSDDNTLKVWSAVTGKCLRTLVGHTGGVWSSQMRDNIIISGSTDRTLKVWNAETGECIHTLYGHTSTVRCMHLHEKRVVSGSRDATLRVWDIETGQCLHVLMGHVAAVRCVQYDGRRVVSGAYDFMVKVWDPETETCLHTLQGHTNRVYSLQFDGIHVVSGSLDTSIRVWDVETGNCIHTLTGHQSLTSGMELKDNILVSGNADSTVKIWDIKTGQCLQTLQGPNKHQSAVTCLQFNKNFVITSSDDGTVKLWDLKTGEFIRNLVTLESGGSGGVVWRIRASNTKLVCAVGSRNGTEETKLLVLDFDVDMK
Of the large screens only hits and unclear results are named; the others gave an inactive call. Only some compounds are listed: those with a hit (about 3.4% of all), similar ones and a draw of the others.

CCCn1c(=O)c2c(nc3n2CC(C)CN3c2cccc(Cl)c2)n(C)c1=O (centres undefined)	none
N#CC1=C(N)Oc2c(sc3ccccc23)C1c1cccc([N+](=O)[O-])c1 (centres undefined)	TEAD-YAP inh 53.1
Cc1ccc(N2C(=O)c3nccnc3C2=O)cc1F	none
CCCN(C(=O)c1coc(=O)c2ccccc12)c1ccccc1C	TEAD-YAP inh 38
OCCCNc1ccc2ncc(-c3cccc(O)c3)n2n1	TEAD-YAP inh 72
O=C1c2nccnc2C(=O)N1c1nccs1	none
COc1ccc2c(=O)c(-c3ccc(O)cc3)coc2c1	TEAD-YAP inh 80.8
CCN(CC)C(=O)/C(=C/c1ccc2c(c1)OCO2)NC(=O)c1ccccc1Cl	none
O=C1NC(=Nc2ccc(O)cc2)S/C1=C/C=C/c1ccco1	TEAD-YAP inh 38
O=C1NC(=O)/C(=C\c2cccn2-c2ccc(Cl)cc2)N1	none
CC(C)(C)c1ccc(C(=O)N/N=C/c2ccc(O)cc2O)cc1	none
CCOC(=O)C1=CN(Cc2ccc(F)cc2)C=C(C(=O)OCC)C1c1ccc(SC)cc1	FBW7 act 1.9
COc1cc2c(C(=O)O)c(C)n(-c3ccccc3)c2c2ccccc12	none
Cc1nc2c(ccc3nc(NC(=O)c4ccco4)sc32)s1	TEAD-YAP inh 50
O=C(COc1ccc(F)cc1)Nc1ccc2c(c1)C(=O)NCCO2	TEAD-YAP inh 42
COc1cc([N+](=O)[O-])cc(/C=N/NC(=O)c2ccccc2Br)c1O	MITF primary 73
CC1(C)CC(OC(=O)CCN2CCCCC2)CC(C)(C)N1	none
CC1=NC2(CCN(S(C)(=O)=O)CC2)N=C1c1ccccc1	none
C/C(=N/NC(=O)c1ccccc1Br)c1cccc(NC(=O)C(F)(F)F)c1	none
COCCn1c(SCC#N)nnc1-c1ccc(O)cc1	none
O=S(=O)(O)CCc1cccc[n+]1CC[n+]1ccccc1	none
N#CC1=C(N)Oc2c([nH]c(=O)[nH]c2=O)C1c1cccc([N+](=O)[O-])c1 (centres undefined)	none
CC(C)(C)CC(C)(C)c1ccc(OCCOCC[N+](C)(C)Cc2ccccc2)cc1	TEAD-YAP inh 54
O=C(NC1CCCCC1)c1ccccc1C(F)(F)F	none
O=C(Cc1ccc(-n2cccc2)cc1)NCc1cccs1	TEAD-YAP inh 45
CCn1cc(C(=O)N2CCN(c3ccccc3OC)CC2)c(=O)c2ccc(C)nc21	none
O=C1NC(=S)N(c2ccc(F)cc2)C(=O)/C1=C\c1ccc2c(c1)OCCO2	MITF primary 71
Cc1ccc(NS(=O)(=O)CCOc2ccccc2)cc1F	TEAD-YAP inh 39
CC(c1ccncn1)N(C)C(=O)c1ccc(OC2CCN(CCc3ccccc3)CC2)cc1 (centres undefined)	none
CC(C)n1c(-c2ccc(N3CCN(C)CC3)cc2)nc2c(NCc3cccc(C(F)(F)F)c3)ncnc21	none
Cc1cc(NC(=O)COC(=O)CCC(=O)c2ccc3c(c2)OCCO3)no1	none
O=C1CCCC(O)=C1N=Nc1ccc(C(=O)O)cc1	MITF primary 66
COc1ccc(-c2nc(Nc3cc(OC)c(OC)c(OC)c3)c3ncn(CCN4CCCC4=O)c3n2)cn1	none
Cc1ccc(N2C(=N)S/C(=C/c3sccc3C)C2=O)cc1C	none
CC(=O)Nc1ccc(Nc2ccnc(-c3c(C)nn(C)c3C)n2)cc1	TEAD-YAP inh 54
COc1ccc(CCNC2CC(=O)N(c3ccc(NC(C)=O)cc3)C2=O)cc1 (centres undefined)	none
COc1cc(N)c(Cl)cc1C(=O)NCC1CCN(c2nc(C)cc(C)n2)CC1	none
O=C(OC(c1ccccc1)c1nccc2ccccc12)c1ccc(F)cc1 (centres undefined)	TEAD-YAP inh 52.2
COc1ccccc1N=C/C(C(=O)C(F)(F)F)=C(\O)c1cccs1	TEAD-YAP inh 49.5
c1cc(Nc2nc(Nc3ccc4c(c3)OCO4)c3ncn(-c4ccsc4)c3n2)ncn1	FBW7 act 10
CCC(C)n1c(SCc2c(F)cccc2Cl)nc2ccsc2c1=O (centres undefined)	none
O=C(Nc1cc(=O)[nH]c(=O)[nH]1)c1cccc(Cl)c1	TEAD-YAP inh 40
O=C(Nc1ccncc1)c1ccc(C(=O)c2ccccc2)cc1	TEAD-YAP inh 55.3
c1ccc(CNc2nc(N3CCc4ccccc4C3)nc3c2ncn3C2CCCCC2)cc1	none
CC1=CC(=C2C(=O)c3ccccc3C2=O)C=C(C)N1C(C)C	TEAD-YAP inh 67
CC1(C)Cc2nc3sc4c(SCC(=O)O)ncnc4c3cc2CO1	TEAD-YAP inh 47
Cc1ccc(O)c(/C=N/NC(=O)c2ccccc2)c1	TEAD-YAP inh 59
COc1ccc(OC)c(C2CC(=O)c3c([nH]c(C(=O)OC(C)C)c3C)C2)c1 (centres undefined)	TEAD-YAP inh 50
Fc1cncc(-c2ccnc(Nc3ccc(-n4cnc(N5CCOCC5)n4)cc3)n2)c1	none
Nc1ncnc(N2CCCc3ccccc32)c1[N+](=O)[O-]	none
N[C@H](C(=O)O)[C@H](O)c1ccc(O)c(O)c1	MITF primary 54
Cc1ccc(NC(=O)Cn2nnc(-c3ccccc3NC(=O)c3cccs3)n2)cc1	TEAD-YAP inh 54
O=C(CSc1n[nH]c(-c2ccccc2)n1)NCc1ccccc1	none
O=C1CCCN1CCCNc1nc(Nc2ccccn2)nc2c1ncn2-c1ccsc1	TEAD-YAP inh 53
Cc1cc(Cl)ccc1N=Cc1nc(-c2cccc3ccccc23)oc1O	none
CSCc1ccc(C(=O)NC2CCCCCC2)cc1	TEAD-YAP inh 47
Cc1cc(C)c(S(=O)(=O)N2CC(=O)Nc3ccccc32)c(C)c1	TEAD-YAP inh 55
Cc1ccccc1C(=O)NNC(=O)CCN1CCN(c2ccccc2)CC1	none
Cc1cc(C2C(C#N)=C(N)N(N(C)C)C3=C2C(=O)CC(c2ccccc2)C3)c(C)s1 (centres undefined)	TEAD-YAP inh 55
c1ccc(Nc2nccn3c(-c4ccoc4)cnc23)cc1	TEAD-YAP inh 66
CN(Cc1ccccc1)CN1C(=O)c2ccccc2C1=O	none
CC(=O)c1c(C)oc2c1cc(NS(=O)(=O)c1ccc(Br)cc1)c1ccccc12	TEAD-YAP inh 47
COc1cccc(/C=N/NC(=O)c2ccncc2)c1O	MITF primary 61
